The target in the assay is Trypsin (Sus scrofa) (UniProt P00761). The assay is described as follows: trypsin protease activity blockade – biochemical, quenched peptide fluorescence, cherry-pick, selectivity assay for Rce1 protease inhibitor project, dose response (AID 488789).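 Further: more negative means stronger trypsin inhibition.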

Measured potencies and affinities stand elsewhere. Records with an inconclusive call do not appear. Activity calls are given as the source filed them.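 How the source made its calls: active means samples whose fitted half-maximal inhibition concentration is no more than ten times the top valid dose tested; inconclusive means flat response between -70 and -30, or invalid curve fit; inactive means flat within 30 of zero, potency above limit, or signal rising.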

Sequence of Trypsin (Sus scrofa) (P00761 whole entry, looked up): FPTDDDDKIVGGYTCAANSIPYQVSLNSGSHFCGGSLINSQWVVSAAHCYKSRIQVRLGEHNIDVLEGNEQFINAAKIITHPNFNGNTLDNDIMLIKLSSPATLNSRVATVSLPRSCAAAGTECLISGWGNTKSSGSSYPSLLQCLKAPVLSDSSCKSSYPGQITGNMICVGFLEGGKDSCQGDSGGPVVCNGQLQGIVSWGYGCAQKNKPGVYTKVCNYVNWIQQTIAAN

`CCC1CCCCN1C(=O)NC(=O)c1ccccc1` (configuration not stated): the call was inactive. For `CCSc1nc2c(c(=O)[nH]1)C(c1ccccn1)C1=C(CC(C)(C)CC1=O)N2` (configuration not stated) the value was “inactive”; for `Nc1nnnn1/N=C/c1cccc(OCc2ccccc2Cl)c1`, “inactive”; for `NC(=O)[C@@H]1CC2(CC(c3cccc(NC(=O)CC(c4ccccc4)c4ccccc4)c3)=NO2)CN1C(=O)c1ccc(Cl)cc1` (some centres not stated), “inactive”. To `O=C1CN(C(=O)NCC(=O)N2CCCC2)c2ccccc2N1` belongs “inactive”; to `Cc1cccc(-c2nnc(SCc3ccc(C#N)cc3)n2Cc2ccco2)c1`, “inactive”; to `CC(C)c1c(C(=O)N/N=C/c2c[nH]c3ccccc23)nnn1-c1nonc1N`, “inactive”. As to `COC(=O)CSc1nc(N)c2c3c(sc2n1)C(c1ccccc1)SC(c1ccccc1)C3` (configuration not stated), the call was inactive. For `Cc1ccc(-c2nc(SCC(=O)N(C)C3CCS(=O)(=O)C3)[nH]c2-c2ccc(C)cc2)cc1` (configuration not stated) the value was “inactive”; for `CN1CCN(C(=O)c2ccc(-c3cccs3)s2)CC1`, “inactive”; for `CC(C)c1ccc(/C=C2\SC(=S)N(CCC(=O)NCCCn3ccnc3)C2=O)cc1`, “inactive”.

For the compound `Cc1cccc2sc(N(CCN(C)C)C(=O)c3ccc4ccccc4c3)nc12`, the call was inactive.

With `Oc1c(N=NC(=S)Nc2ccccc2F)c2ccccc2n1Cc1ccccc1F`, the outcome was inactive. To `Cc1cccc(NC(=O)c2cc(S(=O)(=O)N3CCCCC3)c[nH]2)c1C` belongs “inactive”. To `CCN(CC)c1ccc(C(=O)c2ccccc2C(=O)O)c(O)c1` belongs “inactive”; to `O=C(/C=C/c1cn(-c2ccccc2)nc1-c1cccs1)NCCN1CCOCC1`, “inactive”; to `C/C=C(/C)C(=O)O[C@H]1[C@@H](O)c2c(ccc3ccc(=O)oc23)OC1(C)C`, “inactive”. To `CCn1cc(/C=C(\NC(=O)c2ccccc2F)C(=O)N2CCOCC2)c2ccccc21` belongs “inactive”; to `O=C(Nc1cc(Cl)cc(Cl)c1)c1coc(=O)c(Br)c1`, “inactive”. On to `Cc1cc(N/N=C/c2ccc(O)c(C)c2O)nc(-c2ccccc2O)n1`, for which the compound was called inactive. As for `C[C@@]12CCC=C[C@H]1[C@H](c1ccc(/C=C/c3ccccc3)cc1F)N(Cc1ccccc1)C2=O`, the outcome was inactive. With `COc1ccc(C2c3c(ncn(CCN4CCOCC4)c3=N)Oc3ccc4ccccc4c32)cc1` (configuration not stated), the outcome was inactive. For `COc1cccc(-c2cc(C(F)(F)F)n3ncc(S(=O)(=O)c4ccccc4)c3n2)c1` the value was “inactive”. To `CC(=O)NC(Cc1c[nH]c2ccccc12)C(=O)O` (configuration not stated) belongs “inactive”. To `CC(C)N1CCN(Cc2ccc(OCc3ccccc3)cc2)CC1CCO` (configuration not stated) belongs “inactive”; to `CCCCNC(=S)NNC(=O)CCn1cc(C)cn1`, “inactive”. As to `O=C(CCNC(=O)N1CC(=O)Nc2ccccc21)NCCc1cccc(F)c1`, the result was inactive. To `O=C(Nc1ccc2c(c1)CCC2)c1ccccc1Br` belongs “inactive”. In the case of `COc1ccc(-c2nc3ncccc3o2)cc1NC(=O)c1ccco1`, the compound was called inactive. To `COc1ccccc1NC(=O)Cc1nnc(SCC(=O)Nc2nccs2)n1C` belongs “inactive”; to `Clc1ccc(CN2CCc3c([nH]c4ccccc34)C2)cc1Cl`, “inactive”.

With `CCCCOc1ccc(-c2cc(C(F)(F)F)c(C#N)c(SCC(=O)O)n2)cc1`, the outcome was inactive. For `O=S(=O)(c1ccc(-c2csc(Nc3ccc(F)cc3)n2)cc1)N1CCCC1` the value was “inactive”; for `Cc1cccc(NC(=O)C2(c3ccc([N+](=O)[O-])cc3)CCCC2)c1`, “inactive”; for `O=C(O)CCc1nc2cc(C(F)(F)F)ccc2n(Cc2ccccc2)c1=O`, “inactive”. As to `COC(C/C=C/C(=O)[C@H](C)OCc1ccccc1)OC`, the compound was classed as inactive. For `CC(=O)N[C@@H](C)c1nc2ccccc2n1CCCN1CCN(c2nc(-c3ccc(C)cc3)cs2)CC1`, the result was inactive.

The record behind these values is PubChem BioAssay AID488789 (Broad Institute, 2010).
